Common to all, as to assay: NCI-60 one-dose screen, 48 h (100 = growth as untreated, 0 = no growth, -100 = all killed)
Common to all, as to conditions: 10 µM

The subject of assay [1] is HCT-15 colon.
In assay [2] the test system is HT29 colon.
The test system of assay [3] is SNB-75 CNS.
Assay [4] deals with SNB-19 CNS.
The subject of assay [5] is U251 CNS.
Assay [6] relates to SK-MEL-5 melanoma.
Assay [7] has as its system UACC-62 melanoma.
The subject of assay [8] is LOX IMVI melanoma.
In assay [9] the test system is SK-MEL-28 melanoma.

Here are results for 30 compounds from PubChem BioAssay (NCI).

SMILES strings stand for the structures. The panel holds about 83,000 compounds, 20% with a hit somewhere; the sample as a whole holds those more often.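 Compound tested at a single concentration for 48 hours in 96-well plates; a percent growth value below 10 was scored as active.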 Values without a mark were called inactive. The source made the active and inactive calls.

As for `Cc1c2c(nn1C(=O)c1nn(-c3ccc(Cl)cc3)cc1O)-c1ccccc1CC2`, the growth in assay [1] was 25.1%; in assay [2] it was 30%; in [3], 46.7%; in assay [4], 34.3%; in assay [5], 22.3%; in assay [6], 24.3%. Further, the growth in [7] is -6.22% (active); in [8] it was 17.5%; in assay [9], 54.7%.
Consider `Cn1c2ccccc2c2c3[nH][nH]c(=O)c3c3c4ccccc4[nH]c3c21`, for which the growth is 19.7% in assay [1]; 43.3% in assay [2]; 37.2% in assay [3]; 32.5% in [4]; 22.7% in assay [5]; -18.1% (active) in assay [6]. Further, the growth is -5.51% (active) in assay [7], -30.3% (active) in [8] and 29.3% in assay [9].
Take `CN1CCc2c(sc3nc4n(-c5ccc(Cl)cc5)cnn4c(=O)c23)C1`: the growth in assay [1] was 104%; in assay [2] it was 91.1%; in assay [3], 94.2%; in [4] it was 107%; in assay [5] it was 104%; in assay [6], 109%. Also, the growth was 102% in assay [7], 97.6% in [8] and 116% in [9].
For the compound `COc1cc2c3c(n(C4CCN(C)CC4)c(=O)c2cc1OC)-c1cc2c(cc1C3=O)OCO2`, the growth in assay [1] was 71.5%; in assay [2], 39.7%; in assay [3], 60.1%; in assay [4], 59.6%; in assay [5], 35.5%; in assay [6], 57.7%. Moreover, the growth was -25.6% (active) in assay [7], 8.68% (active) in [8] and 107% in [9].
Consider `c1cnc2[nH]cc(-c3nc(-c4ccsc4)cs3)c2c1`, for which the growth was 86.1% in assay [1]; 104% in assay [2]; 90.7% in [3]; 102% in [4]; 90.4% in [5]; 81.6% in assay [6]. Further, the growth is 96.2% in [7], 96.2% in assay [8] and 122% in [9].
For the compound `Cc1cc(C(C#N)c2ccc(Cl)cc2)c(Cl)cc1NC(=O)c1cc(I)cc(I)c1O` (stereo not given), the growth in [1] was 28.8%; in assay [2] it was 58%; in [3] it was 112%; in [4], 39.3%; in assay [5] it was 40.4%; in assay [6], 13.1%. The growth in [7] is 11.5%; in assay [8], 75.1%; in assay [9] it was 63.5%.
As for `CSc1nc2c(c(=O)n1C)CN(Cc1ccccc1)C(=O)CN2`, the growth was 85.7% in assay [1]; 110% in assay [2]; 76.9% in [3]; 97.6% in [4]; 94% in assay [5]; 101% in assay [6]. The growth in assay [7] was 83.6%; in assay [8] it was 92.1%; in [9] it was 102%.
Regarding `Nc1nc(Cn2c(-c3nonc3N)nc3ccccc32)nc(N2CCCCC2)n1`, the growth in assay [1] is 84.8%; in assay [2], 105%; in [3], 76.4%; in [4], 87%; in [5], 96.9%; in assay [6] it was 83.2%. The results for the growth in [7], in assay [8] and in assay [9] were 84.3%, 90% and 95%, respectively.
As for `COc1ccc(N(C)c2ncnc3occ(C)c23)cc1`, the growth in assay [1] was 11.1%; in assay [2] it was 7.69% (active); in assay [3] it was 44.8%; in assay [4], 27.2%; in [5] it was 13.9%; in assay [6], -44.5% (active). Further, the growth in assay [7] is 22.9%; in assay [8] it was 17.7%; in assay [9], 134%.
On to `CC(=O)OC1CC2C(C)(C)CCC[C@]2(C)C2=C1C(O)=C(C(C)C)C(=O)C2=O` (stereo not given in full), for which the growth is -23.1% (active) in assay [1]; 17.2% in assay [2]; -13.3% (active) in [3]; 21.6% in assay [4]; 19.5% in assay [5]; -99.7% (active) in assay [6]. The growth in assay [7] is -60.1% (active); in [8] it was -43% (active); in assay [9], -42.8% (active).
As to `Cc1ccc(C2NC(=S)N3C(c4ccc(C)cc4)NC(=S)N23)cc1` (stereo not given), the growth in assay [1] was 29.5%; in assay [2] it was 17.8%; in [3], 127%; in assay [4] it was 44.5%; in assay [5], 28.3%; in assay [6], 17.1%. The results for the growth in assay [7], in [8] and in assay [9] were 34.6%, 51.4% and 58.7%, respectively.
On to `O=C1c2ccccc2-c2c1c1cccnc1c(=O)n2C[C@H](O)CO`, for which the growth in assay [1] is 62.8%; in assay [2], 57.7%; in assay [3], 63.9%; in assay [4], 59.2%; in assay [5] it was 46.8%; in assay [6] it was 50.9%. For the same compound, the growth in assay [7] was 51%; in [8], 36.3%; in assay [9], 87.9%.
With `O=C(O)c1cc([N+](=O)[O-])ccc1Oc1ccccc1`, the growth was 95.4% in assay [1]; 90.8% in assay [2]; 98.1% in [3]; 98.4% in assay [4]; 95.9% in assay [5]; 84.6% in assay [6]. Besides, the growth was 103% in assay [7], 93.1% in assay [8] and 107% in assay [9].
With `c1cncc(-c2csc(-c3c[nH]c4ccccc34)n2)c1`, the growth in assay [1] was 85.4%; in assay [2], 92.4%; in [3], 63.7%; in [4], 95.5%; in [5], 90.9%; in assay [6], 84.5%. The growth was 88.7% in assay [7], 87% in [8] and 103% in assay [9].
Take `N#Cc1c(-c2ccc(Cl)cc2)cc(-c2cc(O)ccc2O)nc1N`: the growth is 43.8% in [1]; 87.3% in assay [2]; 32.8% in [3]; 26.5% in [4]; -26.5% (active) in assay [5]; -79.9% (active) in assay [6]. Further, the growth in assay [7] was -25.6% (active); in assay [8], -56.2% (active); in assay [9], 18.4%.
With `CCOC(=O)c1sc2ncnc(Nc3ccc4c(cnn4C(=O)Nc4ccc(C)c(Cl)c4)c3)c2c1C`, the growth in [1] was 95.3%; in [2], 90%; in assay [3] it was 110%; in assay [4], 103%; in [5] it was 99.3%; in assay [6] it was 102%. Also, the values for the growth in assay [7], in assay [8] and in assay [9] were 99.6%, 96% and 111%, respectively.
Regarding `O=C(CCCNC(=O)c1nc(-c2ccccc2)n(-c2ccccc2)n1)NO`, the growth was 104% in assay [1]; 90.1% in assay [2]; 107% in assay [3]; 98.1% in assay [4]; 94.6% in assay [5]; 104% in assay [6]. The growth was 102% in assay [7], 97.9% in assay [8] and 109% in assay [9].
With `Nc1ncnc2c1ncn2C1(CO)OCC(O)C(O)C1O` (stereo not given), the growth was 105% in assay [1]; 88.8% in assay [2]; 90.6% in assay [3]; 103% in [4]; 101% in assay [5]; 103% in [6]. Moreover, the growth in assay [7] is 105%; in assay [8], 94.4%; in [9], 105%.
Take `N#Cc1cnn(C(=O)c2nn(-c3ccc(Cl)cc3)cc2O)c1N`: the growth in [1] was 18.1%; in [2], 29.1%; in assay [3], 32.4%; in [4], 32.5%; in assay [5], 22%; in [6], 14.8%. Further, the growth is 5.76% (active) in [7], 8.92% (active) in assay [8] and 56.1% in assay [9].
As to `CCOc1ccccc1/C=N/N1CCCCCC1`, the growth in [1] was 100%; in assay [2] it was 104%; in assay [3] it was 77.2%; in [4], 108%; in assay [5] it was 103%; in assay [6] it was 94.4%. The values for the growth in assay [7], in assay [8] and in assay [9] were 109%, 90.3% and 107%, respectively.
With `COc1cc2cc(Oc3ccc(NC(=O)Nc4ccc(C(F)(F)F)cc4)cc3)c(C)nc2cc1OC`, the growth in [1] is 75.4%; in assay [2], 44.6%; in assay [3], 41%; in assay [4], 93.4%; in assay [5], 15%; in assay [6], 47.4%. Besides, the growth in assay [7] is 69.2%; in assay [8], 56.4%; in assay [9], 58.4%.
Consider `CCNc1nc(C(F)(F)F)nc2c1sc(=S)n2-c1ccccc1`, for which the growth was 94.7% in assay [1]; 88.8% in assay [2]; 99.2% in [3]; 107% in assay [4]; 93.3% in [5]; 87.6% in assay [6]. Also, the results for the growth in [7], in assay [8] and in assay [9] were 93.9%, 88.6% and 112%, respectively.
As for `O=C1CC(=O)N(C(=O)c2nn(-c3ccc(Cl)cc3)cc2O)N1`, the growth in assay [1] was 36.9%; in assay [2], 27.9%; in assay [3], 40.9%; in assay [4] it was 48%; in assay [5], 39.5%; in assay [6] it was 47%. Besides, the values for the growth in [7], in assay [8] and in [9] were 36.1%, 36.8% and 136%, respectively.
As to `COc1cc2c3c(n([C@H]4CCOC4)c(=O)c2cc1OC)-c1cc2c(cc1C3=O)OCO2`, the growth was 56.1% in assay [1]; 40.9% in assay [2]; 31.9% in assay [3]; 31.2% in [4]; 11.9% in [5]; 7.91% (active) in [6]. For the same compound, the growth in assay [7] is 11.3%; in [8], 4.78% (active); in [9], 72%.
For `O=S(=O)(NCCCNc1nccc(-c2cn(-c3ccccc3)nc2-c2ccc(Cl)c(O)c2)n1)c1ccccc1`, the growth in assay [1] is 51.3%; in [2] it was 60.5%; in assay [3], 80.5%; in assay [4], 86.1%; in assay [5], 59.4%; in assay [6] it was 46.1%. Also, the growth was 59.1% in assay [7], 63.1% in assay [8] and 84.5% in assay [9].
Regarding `CC1=NN(C(=O)c2nn(-c3ccc(Cl)cc3)cc2O)C(=O)C1`, the growth was 34.5% in assay [1]; 41.8% in assay [2]; 28.7% in [3]; 59.6% in assay [4]; 47.9% in [5]; 64.9% in [6]. The growth in assay [7] was 41.5%; in [8], 40.5%; in assay [9] it was 72.1%.
With `O=S(=O)(Oc1ccc(-c2ccc3sccc3c2)cc1)c1ccccc1`, the growth is 89.8% in assay [1]; 88.9% in [2]; 120% in assay [3]; 96.8% in [4]; 108% in assay [5]; 94.4% in [6]. Besides, the growth was 74.9% in [7], 101% in assay [8] and 97.9% in assay [9].
As to `COc1cc(-c2nn(-c3cccc(NC(=O)NCCNS(=O)(=O)c4ccc(Cl)cc4)c3)cc2-c2ccncc2)ccc1Cl`, the growth in assay [1] is 26.5%; in assay [2] it was -24.4% (active); in [3], 0.927% (active); in assay [4], 38.1%; in assay [5] it was -0.109% (active); in assay [6] it was -74.6% (active). Also, the growth in [7] was 25.6%; in assay [8], -0.864% (active); in assay [9], 21.4%.
Regarding `C=C/C(C)=C/C[C@]1(C)[C@H](C)[C@@H](OC(=O)CCC)[C@H](O)[C@@]23C(=C[C@H](OC)C[C@@H]12)[C@@H](OC(=O)CCC)O[C@H]3OC(C)=O`, the growth is -67.4% (active) in assay [1]; -66.9% (active) in [2]; -84.1% (active) in [3]; 27.4% in [4]; -22% (active) in assay [5]; -88% (active) in [6]. For the same compound, the growth is -78.3% (active) in assay [7], -66.4% (active) in assay [8] and -49.8% (active) in [9].
With `COc1ccc(Nc2cnc3cc(NS(=O)(=O)c4ccc(C)cc4)ccc3n2)cc1`, the growth in assay [1] is 59.8%; in assay [2], 45.1%; in [3] it was 61.7%; in assay [4] it was 83%; in assay [5], 77.9%; in [6], 77.4%. Further, the results for the growth in assay [7], in assay [8] and in [9] were 65.3%, 87% and 81.1%, respectively.
